Only some compounds are listed: those with a hit (about 2.1% of all), similar ones and a draw of the others.
bovine MsrA act: bovine MsrA enzyme activators, primary screen, biochemical, absorbance, HTS; Methionine sulfoxide reductase A (Bos taurus); purified bovine MsrA, absorbance read-out; activation, % at 10.6 µM; hit rate 0.3% among 360,000; AID 602163, 2012; in the data active = activation above about 7.5%;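 note: 0% = vehicle and 100% = reference activator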
ABCB6 inh 2: ABCB6 transporter inhibitors, primary screen, K562-ABCB6 cells, flow cytometry, MLPCN library. hit rate 0.19% among 360,000. ATP-binding cassette sub-family B member 6 (Homo sapiens), Q9NP58. K562-ABCB6 porphyrin accumulation, 1 h; stronger effect = lower value. AID 602162, 2011. fluorescence ratio to DMSO, % at 10 µM;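 active = fluorescence ratio to DMSO below 75%, the collection mean minus 3 SD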;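 note: signal is porphyrin accumulated inside mitochondria; 100% equals median channel fluorescence of DMSO control wells; lower ratio means ABCB6 inhibition with less porphyrin fluorescence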
Target sequence (Q9NP58 whole entry, looked up): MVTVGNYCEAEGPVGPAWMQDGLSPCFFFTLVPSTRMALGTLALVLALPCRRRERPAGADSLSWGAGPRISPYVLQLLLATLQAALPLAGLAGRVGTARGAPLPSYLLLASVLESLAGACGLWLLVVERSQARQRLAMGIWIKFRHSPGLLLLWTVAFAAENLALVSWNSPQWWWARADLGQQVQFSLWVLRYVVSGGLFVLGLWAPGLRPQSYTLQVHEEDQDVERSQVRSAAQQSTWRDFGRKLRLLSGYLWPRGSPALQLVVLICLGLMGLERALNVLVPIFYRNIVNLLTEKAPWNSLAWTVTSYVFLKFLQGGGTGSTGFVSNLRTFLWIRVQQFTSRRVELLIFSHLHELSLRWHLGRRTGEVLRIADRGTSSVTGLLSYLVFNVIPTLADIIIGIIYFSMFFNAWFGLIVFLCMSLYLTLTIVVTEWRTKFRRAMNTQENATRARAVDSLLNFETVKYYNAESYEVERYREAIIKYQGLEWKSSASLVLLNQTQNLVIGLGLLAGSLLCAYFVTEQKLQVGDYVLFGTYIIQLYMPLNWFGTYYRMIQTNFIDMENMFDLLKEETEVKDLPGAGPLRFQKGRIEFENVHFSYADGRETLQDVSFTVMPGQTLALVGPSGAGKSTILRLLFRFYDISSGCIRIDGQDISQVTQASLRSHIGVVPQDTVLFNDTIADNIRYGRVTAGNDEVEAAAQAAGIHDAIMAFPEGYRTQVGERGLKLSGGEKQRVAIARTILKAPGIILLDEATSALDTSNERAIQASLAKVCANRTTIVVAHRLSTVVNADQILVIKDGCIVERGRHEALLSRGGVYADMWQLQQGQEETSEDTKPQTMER
MsrA inhibitor: bovine MsrA enzyme inhibitors, primary screen, biochemical, absorbance, HTS. Methionine sulfoxide reductase A (Bos taurus). purified bovine MsrA, absorbance read-out. inhibition, % at 15.5 µM. hit rate 0.75% among 360,000. AID 651718, 2012; in the data active = inhibition above about 4.5%;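 note: 0% = vehicle wells with enzyme and 100% = reference inhibitor wells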
SMARCA2 act: SMARCA2 (BRM) function activators, primary screen, cell-based, luminescence, high throughput. MG213 cells, MMTV-luciferase reporter, dexamethasone, overnight. activation, % at 9.1 µM. hit rate 1% among 370,000. AID 652017, 2013; in the data active = activation above about 7.8%;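 note: 0% = vehicle wells and 100% = reference activator wells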
ABCB6 blocker 1: ABCB6 transporter inhibitors, confirmation, K562-ABCB6 cells, flow cytometry, cherry pick 1; shares compounds with ABCB6 inh 2; K562-ABCB6 porphyrin accumulation, 1 h; stronger effect = lower value; ratio response (% of DMSO), % at 10 µM; 700 tested, under 10 active; AID 602430, 2012;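 active = repeat-averaged ratio response below 75% of DMSO, the collection mean minus 3 SD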;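 note: median porphyrin fluorescence at 575 nm with 488 nm excitation from mitochondria; lower ratio means less porphyrin signal so ABCB6 inhibition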
* hit, by the source's call; / = not tested or not shown.

SMILES	bovine MsrA act	ABCB6 inh 2	MsrA inhibitor	SMARCA2 act	ABCB6 blocker 1
Cc1ccc(CSc2nnc(-c3n[nH]c4c3CCC4)n2N)cc1	/	/	/	-1.5	/
Cn1nc(-c2ccc(C(=O)N3CCN(CCO)CC3)cc2)c2ccccc2c1=O	-1.2	72.0*	0.0	3.2	97.0
Cc1ccc(S(=O)(=O)NC(=O)C2(C)CCN2C(=O)Cc2ccc(-c3ccccc3)cc2)cc1 (centres undefined)	-1.5	97.0	0.2	3.5	102.0
O=C(c1cc(Cl)cc(Cl)c1)N1CCC(Oc2cccnc2)CC1	/	/	/	-1.0	/
N#Cc1nn(-c2ccccc2)nc1N1CCCCC1	-10.6	69.0*	3.0	2.0	95.0
Nc1nc2ccccc2n1/N=C/c1ccc(Br)cc1	-5.4	98.0	1.2	5.4	/
CC1(C(=O)NS(=O)(=O)c2cccc(C#N)c2)CCN1C(=O)CCc1ccccc1 (centres undefined)	-0.4	99.0	0.3	-1.9	101.0
CC(=O)c1cccc(NC(=O)c2ccc3c(Cl)c4c(nc3c2)CCCC4)c1	1.6	73.0*	-0.2	-1.3	102.0
CC(C)[C@H](NC(=O)N1CCOCC1)C(=O)N1CCC[C@H]1C(=O)NCc1ccccc1	/	/	0.4	-2.3	/
CC1CCN(C(=O)c2ccccc2NC(=O)Nc2ccccc2)CC1	-0.7	11.0*	-1.4	-0.8	98.0
COCCCNC(=O)C[C@H]1C[C@@]2(C(=O)OC)C(=C[C@H](C(C)C)O[C@@H]2C2CC2)N(CCc2ccc(OC)c(OC)c2)C1=O	/	/	/	-2.1	/
COc1ccccc1NC(=O)c1csc2c1CCCC2	0.1	94.0	-0.9	1.4	/
CCC(=O)Nc1ccc(N2CCN(C(=O)c3ccccc3C)CC2)cc1	-11.2	65.0*	-0.8	-0.6	98.0
COC(=O)C1CCN(S(=O)(=O)c2ccc(Br)s2)CC1	-4.3	90.0	-0.9	-1.1	97.0
Clc1ccc(-c2nnc3n2N=C(c2ccc(-c4ccccc4)cc2)CS3)cc1	/	/	/	5.4	/
C/C(=N\NC(=S)NC(C)C)c1ccc(Cl)s1	-5.2	97.0	3.5	1.6	/
CCN(CC)C(=O)C1CCCN(C/C=C/c2ccccc2[N+](=O)[O-])C1 (centres undefined)	-4.5	99.0	0.4	-0.6	/
COc1ccc2oc(=O)c(-c3nc4ccccc4o3)cc2c1	-2.3	92.0	2.6	6.8	/
CCCCCCCCN1CCS(=O)(=O)N(Cc2ccc(C)cc2)C(C(=O)OC)C1 (centres undefined)	/	/	/	-2.1	/
CCOc1ccc(S(=O)(=O)N2CCN(C(=O)c3cc(S(=O)(=O)N4CCOCC4)ccc3C)CC2)cc1	-5.7	68.0*	-1.1	-2.4	103.0
COc1ccc(NC(=O)C2Cc3c(-c4cccc(F)c4)ccnc3O2)cc1OC (centres undefined)	-7.4	69.0*	0.2	-8.9	103.0
CCc1cc2c(=O)c(-c3nc4ccccc4n3C)c(C(C)C)oc2c(CN2CCN(C)CC2)c1O	-2.5	91.0	1.7	0.2	/
CC(=O)Nc1ccc(-c2ccnc3c2CC(C(=O)Nc2ccccc2)O3)cc1 (centres undefined)	-9.7	101.0	2.0	-6.0	95.0
CC(=O)N1C(=O)C2(C(C#N)=C(N)Oc3c2c(C)nn3-c2ccccc2)c2ccccc21 (centres undefined)	1.4	44.0*	0.0	0.6	101.0
COC(=O)C1=CNC=C(C(=O)OC)C1c1cccc2ccccc12	-1.8	71.0*	1.5	-0.9	105.0
CC1=C(C#N)C(=O)NC(=O)/C1=C\c1ccc(-c2cc(C)c(C)cc2[N+](=O)[O-])o1	-6.0	97.0	9.0*	-2.3	/
CCOC(=O)C(NC(=O)Nc1ccc(F)cc1)(OCC)C(F)(F)F (centres undefined)	-4.5	88.0	-0.4	1.2	/
CC(=O)c1cccc(-c2ccnc3c2CC(C(=O)Nc2ccc4c(c2)OCO4)O3)c1 (centres undefined)	-0.7	98.0	0.2	0.1	102.0

Bioassay records from PubChem.
